This is part of a sample that, as a whole, favours compounds with a hit. Of some 83,000 tested, about 20% had one in any assay.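 The endpoint reported here, percent growth, reads 100 for growth as untreated, 0 for no net growth and -100 for all cells dead.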 A number with no mark means an inactive call. Active and inactive are the calls of the source. The calls were made as follows: active = growth percent below 10; inactive = the rest.

In this test the test system is HL-60(TB) leukemia. Briefly: NCI-60 one-dose screen, 48 h (100 = growth as untreated, 0 = no growth, -100 = all killed). The note with it: 10 µM unless noted.
On to `C=CCn1cc(-c2nc3ccccc3s2)c2cc(-c3ccc4c5c(cccc35)C(=O)N(CCO)C4=O)ccc21`, for which the growth was 101%.

Consider `CCCN=C(N)c1ccc(NC(=O)c2ccc(C(=O)Nc3ccc(C(N)=NCCC)cc3)cc2)cc1`, for which the growth was 77%.

On to `O=C(Nc1ccccc1)c1cc(-n2cnc([N+](=O)[O-])c2)cc(-n2cnc([N+](=O)[O-])c2)n1`, for which the growth is 96.4%.

Consider `CCC(=O)Nc1ccc(-c2nc(-c3cccc(OC)c3)c(-c3ccnc(Br)c3)[nH]2)cc1`, for which the growth is 49.5%.

`Cc1ccc(N(CC(=O)Nc2ccc(S(=O)(=O)N3CCC(N4CCCC4)CC3)cc2)S(=O)(=O)c2ccc(Cl)cc2)cc1`: the growth was -51.5% (active).

In the case of `COc1ccc(N/N=C/c2cn(-c3ccc(C(=O)O)cc3)nc2-c2cc3ccccc3oc2=O)cc1`, the growth was 8.19% (active).

Regarding `NS(=O)(=O)c1cc(Br)c2c(c1)S(=O)(=O)NCN2`, the growth was 71.2%.

Regarding `C[C@@H](Oc1ccc(C(=O)NS(=O)(=O)C(C)(C)C)cc1C(F)(F)F)c1ccc(Oc2ccccc2)cn1`, the growth was 15.8%.

As for `CC12CC(C#N)CCC1O2` (centres undefined), the growth is 101%.

As for `O=C1C=CC(=O)N1C1CCCCCCCCCCC1`, the growth was -9.95% (active).

For `CCCCNCC(O)c1cc2c(Cl)cc(Cl)cc2c2cc(C(F)(F)F)ccc12` (centres undefined), the growth is -59.2% (active).

As for `COC(=O)c1c2c(c(C)[n+]([O-])c1C)C(=O)C=C(NCc1ccc(F)c(Cl)c1)C2=O`, the growth is -28.9% (active).

For `CC1=C(C(=O)Nc2ccccc2)C(c2ccc3c(c2)OCO3)NC(=S)N1` (centres undefined), the growth is 104%.

Take `CN1CCN(Cc2ccc(NC(=O)c3[nH]ncc3Nc3ncnc4sc5c(c34)CCCC5)cc2)CC1`: the growth is -67.4% (active).

As for `Cc1cc(C)nc(SC2=C(Nc3cccc(Cl)c3C)C(=O)N(Cc3ccccc3)C2=O)n1`, the growth is 10.4% [30 µM].

As to `Cn1c(N2NC(=O)C(N=Nc3ccc(S(N)(=O)=O)cc3)C2=O)nc(-c2ccco2)c(C#N)c1=O` (centres undefined), the growth was -41.4% (active).

Consider `CC1CC(O)CC(C)(C)C1.CC1CC(O)CC(C)(C)C1.CC1CC(O)CC(C)(C)C1.CC1CC(O)CC(C)(C)C1.[Ti]` (centres undefined), for which the growth is 104%.

As to `CN1CCN(Cc2ccc(NC(=O)c3cncc(C#Cc4c(N)ncc5cc(F)ccc45)c3)cc2C(F)(F)F)CC1`, the growth is -46.2% (active).

As to `CC/C=C/[C@@H]1C=C[C@@H]2CCC[C@H]2[C@@H]1CC[C@H](O)[C@H](C)N`, the growth was -61.6% (active).

For `CC1CN(C(C)C)C(=S)N(c2ccccc2)C1=O` (centres undefined), the growth was 113%.

On to `C=CCOc1cccc(/C=C2\SC(=Nc3ccc(O)cc3)NC2=O)c1`, for which the growth is -16.8% (active).

Regarding `COC(=O)[C@]1(C)CCC[C@]2(C)[C@H]3C[C@H]4C(C(C)C)=C[C@]3(CC[C@H]21)[C@@H]1C(=O)CC[C@H](OCCC#N)[C@@H]14`, the growth is 113%.

`COc1cc(OC)c(/C=C/C(=O)c2c(OC)cccc2OC)c(OC)c1`: the growth is 7.89% (active).

Consider `CC(=O)c1cc2c(N)c(C(=O)Nc3cccc4c3OCCO4)sc2nc1C`, for which the growth is 86.8%.

As to `N#Cc1c(-c2ccc(Cl)cc2)n(O)c2ccccc12`, the growth is -0.349% (active).

In the case of `O=C(Nc1ccc(Br)cc1F)c1cc(Br)ccc1O`, the growth was -23.7% (active).

`CN(CCCCCl)P(=O)(OCc1ccc([N+](=O)[O-])o1)C(F)(F)c1ccc(CC(=O)NC[C@@H](O)/C=C\[C@@H](O)[C@H](CO)Cc2ccccc2)cc1` (some centres undefined): the growth is 80.3%.

On to `CC(=O)c1c(C)nc(SCC(=O)Nc2cccc(O)c2)n1-c1ccc(Cl)cc1`, for which the growth was 88.3%.

In the case of `COC(=O)C(N)CC(C)C` (centres undefined), the growth is 94.6%.

In the case of `C/C(Cc1ccc(Cl)cc1)=C(\c1ccc(OCCN2CCCCCC2)cc1)c1ccc(OC(=O)Cc2ccccc2)cc1`, the growth was 15.8%.

Regarding `Nc1c(C(=O)Nc2cccc3ccccc23)sc2nc3c(cc12)CCCCCC3`, the growth is -31% (active).

As for `COc1ccc2cc(-c3cc(OC)c(OC)c(OC)c3)c(=O)oc2c1`, the growth was 55.3%.

Turning to `CCOC(=O)C1=C(C)NC(SCc2nnc(-c3ccc(Cl)cc3)o2)=NC1c1ccc(Cl)cc1Cl` (centres undefined), the growth is -6.39% (active).

For the compound `Cc1ccc(C=C2C(=O)NC(=O)NC2=O)cc1`, the growth was 101%.

Take `Cc1ccc(OCCOCCOCCOCCOc2ccc(C)n(O)c2=S)c(=S)n1O`: the growth is -7.44% (active).

As to `COc1ccc(OC)c(NC(=O)c2sc3nc4c(cc3c2N)C(=O)CCC4)c1`, the growth is 88.4%.

As to `CC(=O)Oc1ccccc1C(=O)N(Cc1ccc2c(Cl)cc(Cl)c(O)c2n1)c1ccccc1`, the growth is 46.7%.

As to `CCOC(=O)c1ccc2c(c1)c1c(C)c3cnccc3c(C)c1n2C`, the growth is -18.8% (active).

Take `NNC(=O)c1nc2ccccc2[nH]1`: the growth was 101%.

The values are drawn from PubChem BioAssay (NCI).
